# In PubChem BioAssay (NCI):
# Values joined by “and” are separate entries in the source; they are usually repeats but may differ in a detail not shown here. Identical values can stand only once. This is part of a sample that, as a whole, favours compounds with a hit. Of some 79,000 tested, about 15% had one in any assay. A structure can be active in one record and inactive in another. Active and inactive are the calls of the source. No stated cut-off is given here; in the data, active means growth inhibition above about 70%; inactive means the rest.
# How the values were obtained:
# [1] = NCI Yeast Anticancer Drug Screen. Data for the mlh1 rad18 strain (AID 175); settings: S. cerevisiae mlh1 rad18 strain growth inhibition, stronger effect = higher value
# Outline: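 In this whole-cell yeast screen, a strain with altered DNA damage repair is challenged with compound, and its growth is measured against matched vehicle-treated controls.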
# [2] = NCI Yeast Anticancer Drug Screen. Data for the rad50EPP+ strain (AID 151);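 further: 0% = growth of vehicle-treated control cultures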; settings: S. cerevisiae rad50 mutant strain, stronger effect = higher value
# Outline: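 One strain with a rad50 alteration (rad50EPP+) was compound-treated, its growth then compared to that of vehicle controls.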
# [3] = NCI Yeast Anticancer Drug Screen. Data for the mgt1 strain (AID 153); settings: S. cerevisiae mgt1 mutant growth inhibition, stronger effect = higher value
# Outline: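 After exposure of the mgt1 yeast mutant to compound, growth was measured and reported as inhibition compared with vehicle controls.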
# [4] = NCI Yeast Anticancer Drug Screen. Data for the rad50 strain (AID 155);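 further: 0% = growth of vehicle-only cultures of the same strain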; settings: S. cerevisiae rad50 strain growth inhibition, stronger effect = higher value
# Outline: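 DNA repair mutant yeast, compound exposure, growth read-out; inhibition is taken relative to vehicle.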
# [5] = NCI Yeast Anticancer Drug Screen. Data for the mec2-1 strain (AID 157); settings: S. cerevisiae mec2-1 strain, stronger effect = higher value
# Outline: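 Test agents were screened against the mec2-1 yeast strain, with defined DNA repair or cell cycle alteration. Growth was scored as inhibition against vehicle-only controls.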
# [6] = NCI Yeast Anticancer Drug Screen. Data for the rad14 strain (AID 159);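 further: 0% = growth of vehicle-treated control cultures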; settings: S. cerevisiae rad14 strain growth inhibition, stronger effect = higher value
# Outline: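 DNA repair-defective yeast, compound-exposed; % growth inhibition derived by comparison with vehicle-treated controls.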
# [7] = NCI Yeast Anticancer Drug Screen. Data for the sgs1 mgt1 strain (AID 161);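 further: 0% = growth of cultures given vehicle only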; settings: S. cerevisiae sgs1 mgt1 strain, stronger effect = higher value
# Outline: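 Test agents were incubated with a DNA-repair-mutant yeast strain. Growth was then read and compared against vehicle-treated controls.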
# [8] = NCI Yeast Anticancer Drug Screen. Data for the CLN2oe strain (AID 163);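 further: 0% = growth of vehicle-only control cultures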; settings: S. cerevisiae CLN2oe strain, stronger effect = higher value
# Outline: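 Here, growth inhibition in a cell-cycle-altered yeast strain after compound exposure was quantified against vehicle control growth.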
# [9] = NCI Yeast Anticancer Drug Screen. Data for the cln2 rad14 strain (AID 165);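 further: 0% = growth equal to vehicle treated cultures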; settings: S. cerevisiae cln2 rad14 strain, stronger effect = higher value
# Outline: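 Growth of compound-exposed yeast (cln2 rad14 genotype) measured and expressed as inhibition relative to vehicle.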
# [10] = NCI Yeast Anticancer Drug Screen. Data for the bub3 strain (AID 167); settings: S. cerevisiae bub3 mutant strain, stronger effect = higher value
# Outline: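 In this screen, a yeast mutant lacking normal mitotic checkpoint function is challenged with compound. Relative growth versus vehicle gives the inhibition value.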
# [11] = NCI Yeast Anticancer Drug Screen. Data for the wt2 strain (AID 169);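 further: 0% = growth of vehicle-treated yeast cultures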; settings: S. cerevisiae wt2 strain growth inhibition, stronger effect = higher value
# Outline: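 Genetically defined yeast strains from a DNA-repair/cell-cycle panel were used. Compound-exposed yeast growth was measured, and the inhibition was calculated relative to vehicle treatment.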
# [12] = NCI Yeast Anticancer Drug Screen. Data for the mlh1 strain (AID 171);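 further: 0% = growth of vehicle-treated control cultures of the same strain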; settings: S. cerevisiae mlh1 strain growth inhibition, stronger effect = higher value
# Outline: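 Here the genetically defined yeast mutant is grown with each compound, and the extent to which its growth falls below that of vehicle-exposed cells is reported.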
# [13] = NCI Yeast Anticancer Drug Screen. Data for the sgs1 strain (AID 173);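 further: 0% = growth of vehicle-only control cultures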; settings: S. cerevisiae sgs1 mutant, stronger effect = higher value
# Outline: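 Relative growth inhibition, referenced to vehicle, was determined in a yeast strain with a defined alteration affecting DNA damage repair or cell cycle control after compound exposure.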
# [14] = NCI Yeast Anticancer Drug Screen. Data for the rad18 strain (AID 177); settings: S. cerevisiae rad18 mutant growth inhibition, stronger effect = higher value
# Outline: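 Screen uses a yeast strain with a defined lesion in DNA damage repair; compound effect is read as loss of growth compared to untreated vehicle cultures.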
# [15] = at 5.0 µM (retest, dose inferred, filed as 0.5)
# [16] = at 50.0 µM (retest, dose inferred, filed as 5.0)
structure (smiles),measurement,setting,value
O=C(O)c1ccccc1.[Ag],growth inhibition,[1]; [15],99% (active) and 40% (inactive)
same,growth inhibition,[1]; [16],99% (active) and 100% (active)
same,growth inhibition,[1]; at 50.0 µM,90.8% (active) and 91.3% (active)
Cc1c2ccccc2cc2ccccc12,growth inhibition,[2]; at 1.2 µM,52% (inactive)
same,growth inhibition,[2]; at 3.7 µM,84% (active)
same,growth inhibition,[2]; at 11.0 µM,96% (active)
same,growth inhibition,[2]; at 33.0 µM,98% (active)
same,growth inhibition,[2]; at 100.0 µM,98% (active)
same,growth inhibition,[3]; at 1.2 µM,-2% (inactive)
same,growth inhibition,[3]; at 3.7 µM,19% (inactive)
same,growth inhibition,[3]; at 11.0 µM,73% (active)
same,growth inhibition,[3]; at 33.0 µM,99% (active)
same,growth inhibition,[3]; at 100.0 µM,99% (active)
same,growth inhibition,[4]; at 1.2 µM,4% (inactive)
same,growth inhibition,[4]; at 3.7 µM,36% (inactive)
same,growth inhibition,[4]; [15],16% (inactive)
same,growth inhibition,[4]; at 11.0 µM,83% (active)
same,growth inhibition,[4]; at 33.0 µM,98% (active)
same,growth inhibition,[4]; [16],98% (active)
same,growth inhibition,[4]; at 50.0 µM,98.3% (active)
same,growth inhibition,[4]; at 100.0 µM,98% (active)
same,growth inhibition,[5]; at 1.2 µM,-2% (inactive)
same,growth inhibition,[5]; at 3.7 µM,14% (inactive)
same,growth inhibition,[5]; [15],35% (inactive)
same,growth inhibition,[5]; at 11.0 µM,61% (inactive)
same,growth inhibition,[5]; at 33.0 µM,99% (active)
same,growth inhibition,[5]; [16],99% (active)
same,growth inhibition,[5]; at 50.0 µM,98.6% (active)
same,growth inhibition,[5]; at 100.0 µM,99% (active)
same,growth inhibition,[6]; at 1.2 µM,5% (inactive)
same,growth inhibition,[6]; at 3.7 µM,21% (inactive)
same,growth inhibition,[6]; at 11.0 µM,55% (inactive)
same,growth inhibition,[6]; at 33.0 µM,99% (active)
same,growth inhibition,[6]; at 100.0 µM,99% (active)
same,growth inhibition,[7]; [15],34% (inactive)
same,growth inhibition,[7]; [16],99% (active)
same,growth inhibition,[7]; at 50.0 µM,98.4% (active)
same,growth inhibition,[8]; at 1.2 µM,9% (inactive)
same,growth inhibition,[8]; at 3.7 µM,29% (inactive)
same,growth inhibition,[8]; at 11.0 µM,82% (active)
same,growth inhibition,[8]; at 33.0 µM,99% (active)
same,growth inhibition,[8]; at 100.0 µM,99% (active)
same,growth inhibition,[9]; [15],51% (inactive)
same,growth inhibition,[9]; [16],99% (active)
same,growth inhibition,[9]; at 50.0 µM,98% (active)
same,growth inhibition,[10]; at 1.2 µM,-3% (inactive)
same,growth inhibition,[10]; at 3.7 µM,7% (inactive)
same,growth inhibition,[10]; [15],58% (inactive)
same,growth inhibition,[10]; at 11.0 µM,49% (inactive)
same,growth inhibition,[10]; at 33.0 µM,95% (active)
same,growth inhibition,[10]; [16],99% (active)
same,growth inhibition,[10]; at 50.0 µM,98.2% (active)
same,growth inhibition,[10]; at 100.0 µM,99% (active)
same,growth inhibition,[11]; at 1.2 µM,-4% (inactive)
same,growth inhibition,[11]; at 3.7 µM,-1% (inactive)
same,growth inhibition,[11]; at 11.0 µM,63% (inactive)
same,growth inhibition,[11]; at 33.0 µM,98% (active)
same,growth inhibition,[11]; at 100.0 µM,99% (active)
same,growth inhibition,[12]; at 1.2 µM,8% (inactive)
same,growth inhibition,[12]; at 3.7 µM,27% (inactive)
same,growth inhibition,[12]; at 11.0 µM,86% (active)
same,growth inhibition,[12]; at 33.0 µM,99% (active)
same,growth inhibition,[12]; at 100.0 µM,99% (active)
same,growth inhibition,[13]; at 1.2 µM,-14% (inactive)
same,growth inhibition,[13]; at 3.7 µM,20% (inactive)
same,growth inhibition,[13]; at 11.0 µM,97% (active)
same,growth inhibition,[13]; at 33.0 µM,99% (active)
same,growth inhibition,[13]; at 100.0 µM,99% (active)
same,growth inhibition,[1]; [15],65% (inactive)
same,growth inhibition,[1]; [16],99% (active)
same,growth inhibition,[1]; at 50.0 µM,97.8% (active)
same,growth inhibition,[14]; at 1.2 µM,5% (inactive)
same,growth inhibition,[14]; at 3.7 µM,25% (inactive)
same,growth inhibition,[14]; at 11.0 µM,76% (active)
same,growth inhibition,[14]; at 33.0 µM,98% (active)
same,growth inhibition,[14]; at 100.0 µM,98% (active)
Cc1cc(N=Nc2ccccc2C)ccc1N,growth inhibition,[4]; [15],34% (inactive) and 23% (inactive)
same,growth inhibition,[4]; [16],44% (inactive) and 96% (active)
same,growth inhibition,[4]; at 50.0 µM,91.4% (active) and 88.5% (active)
same,growth inhibition,[5]; [15],46% (inactive) and 23% (inactive)
same,growth inhibition,[5]; [16],52% (inactive) and 99% (active)
same,growth inhibition,[5]; at 50.0 µM,93% (active) and 91.7% (active)
same,growth inhibition,[7]; [15],-4% (inactive) and 31% (inactive)
same,growth inhibition,[7]; [16],99% (active) and 96% (active)
same,growth inhibition,[7]; at 50.0 µM,93.5% (active) and 89.3% (active)
same,growth inhibition,[9]; [15],41% (inactive) and 20% (inactive)
same,growth inhibition,[9]; [16],98% (active) and 96% (active)
same,growth inhibition,[9]; at 50.0 µM,91.1% (active) and 91.5% (active)
same,growth inhibition,[10]; [15],12% (inactive) and 41% (inactive)
same,growth inhibition,[10]; [16],97% (active) and 99% (active)
same,growth inhibition,[10]; at 50.0 µM,91.5% (active) and 90% (active)
same,growth inhibition,[11]; at 1.2 µM,2% (inactive)
same,growth inhibition,[11]; at 3.7 µM,-7% (inactive)
same,growth inhibition,[11]; at 11.0 µM,4% (inactive)
same,growth inhibition,[11]; at 33.0 µM,96% (active)
same,growth inhibition,[11]; at 100.0 µM,99% (active)
same,growth inhibition,[1]; [15],32% (inactive) and 35% (inactive)
same,growth inhibition,[1]; [16],38% (inactive) and 97% (active)
same,growth inhibition,[1]; at 50.0 µM,90.8% (active) and 91.9% (active)
CNC(Cc1ccccc1)c1ccc(OC)c(OC)c1 (configuration not stated),growth inhibition,[4]; [15],69% (inactive)
same,growth inhibition,[4]; [16],95% (active)
same,growth inhibition,[4]; at 50.0 µM,-2.25% (inactive)
same,growth inhibition,[5]; [15],79% (active)
same,growth inhibition,[5]; [16],97% (active)
same,growth inhibition,[5]; at 50.0 µM,4.05% (inactive)
same,growth inhibition,[7]; [15],-31% (inactive)
same,growth inhibition,[7]; [16],14% (inactive)
same,growth inhibition,[7]; at 50.0 µM,18.7% (inactive)
same,growth inhibition,[9]; [15],18% (inactive)
same,growth inhibition,[9]; [16],13% (inactive)
same,growth inhibition,[9]; at 50.0 µM,-15.6% (inactive)
same,growth inhibition,[10]; [15],21% (inactive)
same,growth inhibition,[10]; [16],28% (inactive)
same,growth inhibition,[10]; at 50.0 µM,14.3% (inactive)
same,growth inhibition,[11]; at 1.2 µM,-20% (inactive)
same,growth inhibition,[11]; at 3.7 µM,-14% (inactive)
same,growth inhibition,[11]; at 11.0 µM,-26% (inactive)
same,growth inhibition,[11]; at 33.0 µM,-13% (inactive)
same,growth inhibition,[11]; at 100.0 µM,-25% (inactive)
same,growth inhibition,[1]; [15],57% (inactive)
same,growth inhibition,[1]; [16],98% (active)
same,growth inhibition,[1]; at 50.0 µM,7.3% (inactive)
NP(N)(=O)Nc1ccccc1,growth inhibition,[4]; [15],-1% (inactive)
same,growth inhibition,[4]; [16],-2% (inactive)
same,growth inhibition,[4]; at 50.0 µM,7.75% (inactive)
same,growth inhibition,[5]; [15],2% (inactive)
same,growth inhibition,[5]; [16],-2% (inactive)
same,growth inhibition,[5]; at 50.0 µM,-22.4% (inactive)
same,growth inhibition,[7]; [15],-1% (inactive)
same,growth inhibition,[7]; [16],-1% (inactive)
same,growth inhibition,[7]; at 50.0 µM,-23.9% (inactive)
same,growth inhibition,[9]; [15],0% (inactive)
same,growth inhibition,[9]; [16],-2% (inactive)
same,growth inhibition,[9]; at 50.0 µM,66.7% (inactive)
same,growth inhibition,[10]; [15],2% (inactive)
same,growth inhibition,[10]; [16],-6% (inactive)
same,growth inhibition,[10]; at 50.0 µM,-8% (inactive)
